Screening results as filed in PubChem BioAssay.
MITF inhib = blocks MITF activity | TRPM1 promoter luciferase, luminescence, 24 h | inhibition, % (test concentration not listed) | AID 2240 | actives 0.28% (n = 37,000); in the data active = inhibition above about 85%;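 also: human melanocyte line stably carrying TRPM1 promoter luciferase reporter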
Shh pathway inh = blocks Sonic Hedgehog signaling; Shh-LIGHT2 Gli-luciferase reporter, 30 h; inhibition, % (test concentration not listed); actives 2.1% (n = 22,000);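 active = mean inhibition across valid replicates above about 65%, limit read from the data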;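 also: pathway switched on by Shh-conditioned medium diluted 1 in 25 in low serum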
BJeLR viability = BJeLR cell viability reduction; viability loss activity score, % (test concentration not listed); actives 0.64% (n = 30,000); AID 2275; BJeLR fibroblasts viability, CellTiterGlo ATP luminescence, 48 h; HRASV12, hTERT and SV40 LT/ST transformed; in the data active = viability loss activity score above about 50%;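 also: higher score means fewer live cells and less ATP luminescence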
Numbers without * were called inactive. The entries come from a sample that favours hits as a whole.

C[C@H](CO)N1C[C@H](C)[C@H](CN(C)Cc2ccc(Cl)c(Cl)c2)Oc2c(NS(=O)(=O)c3ccc(F)cc3)cccc2C1=O was read as MITF inhib 27, Shh pathway inh 86* and BJeLR viability 3.
`C[C@H]1CN([C@@H](C)CO)C(=O)Cc2cc(NC(=O)Nc3ccc(C(F)(F)F)cc3)ccc2O[C@H]1CN(C)Cc1ccc(Cl)c(Cl)c1` gave MITF inhib 93* and Shh pathway inh 9.
For N#C/C(=C\Nc1cc(C(F)(F)F)cc(C(F)(F)F)c1)S(=O)(=O)c1ccccn1 the results were MITF inhib 20, Shh pathway inh -8 and BJeLR viability -1.
For CC(C)NC(=O)Nc1ccc2c(c1)CC(=O)N([C@H](C)CO)C[C@H](C)[C@H](CN(C)C(=O)Nc1ccc(F)cc1)O2 the results were MITF inhib -12 and Shh pathway inh 77*.
For CNS(=O)(=O)c1cc(-c2nnc(Nc3cccc(O)c3)c3ccccc23)ccc1C the results were MITF inhib -1.
Screening C=C1CCC(O)/C(C)=C\CC(C(C)C)C(OC2OC(COC(C)=O)C(O)C(O)C2O)C1 (configuration not stated) returned MITF inhib -11, Shh pathway inh -12 and BJeLR viability 4.
Screening CC(C)NC(=O)Nc1ccc2c(c1)C(=O)N([C@H](C)CO)C[C@@H](C)[C@@H](CN(C)Cc1ccc(-c3ccccc3)cc1)O2 returned MITF inhib -5, Shh pathway inh 67* and BJeLR viability -1.
For Cc1ccc(-c2nc(Nc3cccc(C(F)(F)F)c3)sc2CC(=O)O)cc1 the results were BJeLR viability -3.
S=C(Nc1ccccc1Cl)N(CCN1CCCCCC1)Cc1cccs1 was read as BJeLR viability -5.
Screening Cc1ccc(S(=O)(=O)Nc2ccc3c(c2)CC(=O)N([C@H](C)CO)C[C@@H](C)[C@@H](CN(C)Cc2ccc(C(F)(F)F)cc2)O3)cc1 returned MITF inhib -1 and Shh pathway inh 14.
Screening O=C1c2c(O)cc(O)cc2OC(c2ccc(O)cc2)C1C1C(=O)c2c(O)cc(O)cc2OC1c1ccc(O)cc1 (configuration not stated) returned Shh pathway inh -42.
CCOc1cc(C(=O)NCc2ccc3[nH]c(C)cc3c2)cc(OCC)c1OCC was read as BJeLR viability -2.
For O=C(NCc1ccccc1)C(NS(=O)(=O)c1cccs1)c1ccccc1 (configuration not stated) the results were BJeLR viability 6.
Cc1ccc(S(=O)(=O)N(C)C[C@H]2Oc3c(NC(=O)Nc4ccc(C(F)(F)F)cc4)cccc3C(=O)N([C@@H](C)CO)C[C@H]2C)cc1 was read as MITF inhib 78, Shh pathway inh -24 and BJeLR viability -3.
For O=C(CSc1nc2cc(Cl)ccc2s1)Nc1ccc2c(c1)OCCO2 the results were MITF inhib -33.
C[C@@H]1CN([C@H](C)CO)C(=O)c2cc(NC(=O)Nc3ccc(F)cc3)ccc2O[C@H]1CN(C)Cc1ccc(Cl)c(Cl)c1 was read as MITF inhib 5, Shh pathway inh -40 and BJeLR viability 0.
For Cc1ccc2c(c1)C(c1ccccc1)CC(C)N2C(=O)c1ccccc1F (configuration not stated) the results were BJeLR viability 6.
`CCOc1ccc(C(=O)Nc2ccc(NC(=O)c3ccccc3)c(C)c2)cc1Br` gave MITF inhib -2, Shh pathway inh 96* and BJeLR viability 4.
Screening COC(=O)Cc1[nH]n(-c2nc3ccccc3s2)c(=O)c1C=Nc1ccc(C)cc1 returned BJeLR viability 1.
Screening CCc1ccc(NC(=O)c2cc3cc4ccc(C)cc4nc3o2)cc1 returned BJeLR viability 14.
CCOc1ccc(C(=O)Nc2cccc(NC(=O)c3ccccc3)c2)cc1Br was read as BJeLR viability 3.
Screening C[C@@H]1CN([C@@H](C)CO)C(=O)Cc2cc(NC(=O)Nc3ccc(C(F)(F)F)cc3)ccc2O[C@@H]1CN(C)C(=O)Nc1ccc2c(c1)OCO2 returned MITF inhib 55 and Shh pathway inh 83*.
For O=C(CCc1nc2cccnc2n1-c1ccccc1)N1CCCCC1 the results were BJeLR viability 0.
For COc1ccc(NC(=O)Nc2cccc3c2O[C@@H](CN(C)S(=O)(=O)c2ccc(Cl)cc2)[C@@H](C)CN([C@@H](C)CO)C3=O)cc1 the results were MITF inhib -8, Shh pathway inh 101* and BJeLR viability -2.
For Cc1ccc2nsnc2c1NC(=O)CC12CC3CC(CC(C3)C1)C2 the results were BJeLR viability 7.
`CCCCNc1c(C(=O)OCC)c(C)nc2c1cnn2CC` gave MITF inhib -23, Shh pathway inh -34 and BJeLR viability 80*.
`C[C@@H]1CN([C@@H](C)CO)C(=O)c2cccc(NS(=O)(=O)c3cccs3)c2O[C@@H]1CN(C)Cc1ccc(Cl)c(Cl)c1` gave MITF inhib -1, Shh pathway inh 6 and BJeLR viability -2.
`Cc1oc(-c2ccc(Cl)cc2)nc1CN1CCC(C(=O)NC(C)CCc2ccccc2)CC1` (configuration not stated) gave BJeLR viability -1.
C[C@H](CO)N1C[C@H](C)[C@H](CN(C)Cc2ccc(C(F)(F)F)cc2)Oc2ccc(NC(=O)Nc3ccc(C(F)(F)F)cc3)cc2C1=O was read as MITF inhib 24 and BJeLR viability -8.
COc1ccc(C2=NOC(C(=O)N3CCCCC3C)C2)cc1 (configuration not stated) was read as BJeLR viability 1.
`CCc1c(C)c(C#N)c2[nH]c3ccccc3n2c1=O` gave BJeLR viability 101*.
For C[C@@H]1CN([C@H](C)CO)C(=O)c2cc(NC(=O)NC3CCCCC3)ccc2O[C@@H]1CN(C)Cc1ccc(Oc2ccccc2)cc1 the results were MITF inhib 11, Shh pathway inh 91* and BJeLR viability 1.
Screening Nc1ncnc2c1ncn2C1OC(CO)[C@H](O)[C@@H]1S (some centres not stated) returned MITF inhib -1, Shh pathway inh -8 and BJeLR viability 0.
CC(C)(C)c1ccc(C(=O)Nc2ccc(NC(=O)c3ccccc3F)cc2)cc1 was read as MITF inhib 10, Shh pathway inh 15 and BJeLR viability 3.
For CCC(=O)N/C(N)=N/c1nc(C)c2ccccc2n1 the results were BJeLR viability 10.
`N#Cc1c(NC(=O)CSc2ncn[nH]2)sc2c1CCCCC2` gave MITF inhib 104*.
`COC(=O)c1c(NC(=O)CSc2ncn[nH]2)sc2c1CCCC2` gave MITF inhib 18.
Screening CCOc1ccc(C(=O)n2cnc3cc(C)c(C)cc32)cc1 returned BJeLR viability 1.
For COc1cc2c(c(OC)c1OC)-c1cc3c(cc1C[C@H]1C(=O)OC[C@@H]1C2)OCO3 the results were MITF inhib -8, Shh pathway inh 10 and BJeLR viability 42.
For C[C@H](CO)N1C[C@H](C)[C@H](CN(C)C(=O)Nc2cccc3ccccc23)Oc2c(NC(=O)c3ccc(-c4nccs4)cc3)cccc2C1=O the results were MITF inhib -19, Shh pathway inh -25 and BJeLR viability 5.
CC12CCC(CC(=O)c3ccccc3)(CC1)CC2 was read as MITF inhib -37 and BJeLR viability 1.
`O=C(CCN1C(=O)C2C3C=CC(C3)C2C1=O)NC(c1ccccc1)c1ccccc1` (configuration not stated) gave BJeLR viability -6.
`O=C(c1ccc(Cl)cc1)N1CCN(C(c2ccccc2)c2ccccc2)CC1` gave BJeLR viability 2.
`CC(C)(C)c1ccc(C(=O)Nc2cccc(-c3cn4cccnc4n3)c2)cc1` gave BJeLR viability 2.
O=C(CSc1nc2ccccc2s1)Nc1ccccc1C(=O)c1ccccc1 was read as MITF inhib 23.
